The panel holds about 83,000 compounds, 20% with a hit somewhere; the sample as a whole holds those more often.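 Testing used 96-well plates and a 48-hour single-concentration exposure. Example: -40 means 40% of the starting cells died.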 Active and inactive are the calls of the source. The calls were made as follows: active = growth percent below 10; inactive = the rest.
What was measured:
Test in all cases: NCI-60 one-dose screen, 48 h (100 = growth as untreated, 0 = no growth, -100 = all killed)
Details in all cases: 10 µM unless noted
[1] = system: SR leukemia
[2] = system: RPMI-8226 leukemia
[3] = system: OVCAR-8 ovarian
[4] = system: OVCAR-5 ovarian
[5] = system: OVCAR-4 ovarian
[6] = system: SK-OV-3 ovarian
[7] = system: IGROV1 ovarian
[8] = system: OVCAR-3 ovarian
[9] = system: HS 578T breast
[10] = system: NCI/ADR-RES ovarian
[11] = system: T-47D breast
[12] = system: BT-549 breast
[13] = system: MDA-MB-435 melanoma
[14] = system: SW-620 colon
[15] = system: MCF7 breast
[16] = system: HCT-116 colon
[17] = system: HCC-2998 colon
[18] = system: KM12 colon
[19] = system: MDA-MB-468 breast

Measured: growth

CNS(=O)(=O)c1ccc(Nc2ccc(C(F)(F)F)cc2)c(-c2cn(C)cn2)c1
inactive: [1] 51.6% | [2] 35.6% | [3] 52.6% | [4] 68.3% | [5] 70.1% | [6] 86.8% | [7] 35.5% | [8] 54.7% | [9] 59.6% | [10] 35% | [11] 47.7% | [12] 58.7% | [13] 55.5% | [14] 70.9% | [15] 42.3% | [16] 49.4% | [17] 43.6% | [18] 35.9%
active: [19] -1.31%

Cn1cc(-c2cc3nc(-c4c[nH]c5ccc(Cl)cc45)cc(N)n3n2)c2ccccc21
active: [1] 5.34% | [2] -38.7% | [3] -64.7% | [4] -89.2% | [5] -67.4% | [6] -86.5% | [7] -53.1% | [8] -62.7% | [9] -27.1% | [10] -29.7% | [11] -73.9% | [12] -74% | [13] -84.7% | [14] -39.3% | [15] -73.7% | [16] -88.3% | [17] -78% | [18] -70.3% | [19] -73.5%

CCCSc1nc(NCCc2c[nH]c3ccccc23)c(C#N)c(-c2ccc(OC)cc2)n1
active: [1] 4.81% | [15] 7.41%
inactive: [2] 23.9% | [3] 67.9% | [4] 82.1% | [5] 61.2% | [6] 90.6% | [7] 91.2% | [8] 82.3% | [9] 42.9% | [10] 47.9% | [11] 15.3% | [12] 83.2% | [13] 62.5% | [14] 42.5% | [16] 20.8% | [17] 48% | [18] 37.1% | [19] 26.4%

COc1ccccc1C(=O)NN1C(=O)/C(=C/C2=Cc3ccccc3OC2)SC1=S
inactive: [1] 92.1% | [2] 88.6% | [3] 99.9% | [4] 109% | [5] 102% | [6] 94.5% | [7] 107% | [8] 107% | [9] 111% | [10] 107% | [11] 104% | [12] 83.6% | [13] 110% | [14] 114% | [15] 92.9% | [16] 95.7% | [17] 117% | [18] 99.5% | [19] 115%

S=C(Nc1ccccc1)Nc1ccc(OCc2nc3ccccc3[nH]2)cc1
active: [18] -32%
inactive: [1] 32.5% | [2] 39.2% | [3] 35.8% | [4] 66.3% | [5] 38.9% | [6] 86.6% | [7] 56.3% | [8] 29% | [9] 50.6% | [10] 43% | [11] 36.1% | [12] 49.4% | [13] 24.6% | [14] 48% | [15] 20.2% | [16] 35.6% | [17] 17.3% | [19] 21.9%

COc1cc(C2CC(c3cc(OC)c(OC)c(OC)c3)=Nc3c(N)nc(N)nc3N2)ccc1Oc1nc(NCCO)nc(N2CCOCC2)n1 (stereo not drawn)
inactive: [1] 93.1% | [2] 95.5% | [3] 99.9% | [4] 106% | [5] 107% | [6] 104% | [7] 104% | [8] 107% | [9] 95% | [10] 97.6% | [11] 90.3% | [12] 116% | [13] 100% | [14] 103% | [15] 87.4% | [16] 100% | [17] 115% | [18] 99.9% | [19] 81.2%

CN(C)CCOc1ccc(C(=O)C2[C@H](c3ccc(Cl)cc3)[C@@H](c3ccccc3)NC23C(=O)Nc2ccc(Br)cc23)cc1 (stereo partly drawn)
active: [1] -36.4% | [2] -30.8% | [3] -61.8% | [8] -4.55% | [13] -66.5% | [14] -80% | [15] -59.8% | [16] -96.6% | [17] -94.4% | [18] -48.4% | [19] -84.7%
inactive: [4] 36.4% | [5] 33.9% | [6] 96% | [7] 29.1% | [9] 58.7% | [10] 23% | [11] 42% | [12] 67%

COc1ccc(-c2nc3cc(C)ccc3n2CC(=O)N=Nc2c(O)[nH]c3ccc(OC)cc23)cc1
active: [1] -21.1% | [2] -14.7% | [3] -68.8% | [4] -48.2% | [5] -58.1% | [6] -17.7% | [7] -17.3% | [8] -71.8% | [9] -23.4% | [10] -56.1% | [11] -60% | [12] -85.4% | [13] -67.8% | [14] -48.2% | [15] -50.3% | [16] -97.4% | [17] -67.9% | [18] -79.5% | [19] -77.1%

Nc1cccc(SCc2cc3ccccc3[nH]c2=O)c1
inactive: [1] 36.5% | [2] 33.1% | [3] 56.7% | [4] 63.6% | [5] 44.1% | [6] 80% | [7] 72.9% | [8] 65.2% | [9] 78.2% | [10] 67.8% | [11] 33.3% | [12] 46.7% | [13] 30.5% | [14] 23.5% | [15] 37.4% | [16] 50.3% | [17] 26.8% | [19] 45.9%
active: [18] 0.625%

COc1cc2oc(-c3cccc(NC(=O)[C@H](CC(N)=O)NC(=O)OC(C)(C)C)c3)cc(=O)c2c(OC)c1OC
inactive: [1] 58.4% | [2] 69.3% | [3] 73.3% | [4] 95.5% | [5] 94.6% | [6] 140% | [7] 96.9% | [8] 105% | [9] 83.1% | [10] 102% | [11] 65.7% | [12] 82.6% | [13] 97.2% | [14] 94.5% | [15] 71.8% | [16] 89.3% | [17] 100% | [18] 87.1% | [19] 82.7%

Cc1ccccc1[C@H]1C(C(=O)c2ccc(Cl)cc2)C2(N[C@@H]1c1ccccc1)C(=O)Nc1ccc(Br)cc12 (stereo partly drawn)
inactive: [5] 14.6% | [6] 33.4% | [7] 13.4% | [9] 10.7% | [11] 22.6% | [12] 13.1% | [14] 13.3%
active: [1] -21.5% | [2] -10.5% | [3] 2.36% | [4] 5.07% | [8] -30.7% | [10] -55.1% | [13] 3.21% | [15] -6.57% | [16] -71.6% | [17] -22.1% | [18] 3.4% | [19] -26.1%

Cc1ccc(C(=O)NN2C(=O)/C(=C/C=C/c3ccc([N+](=O)[O-])o3)SC2=S)cc1
active: [1] 2.44% | [2] -1.56% | [3] -75.9% | [4] -94.9% | [5] -100% | [6] -78.1% | [7] -90.3% | [8] -97.3% | [9] -18.3% | [10] -48.8% | [11] -61.1% | [12] -90% | [13] -66.3% | [14] -69.1% | [15] -49.2% | [16] -77.7% | [18] -83.2% | [19] -85.7%

C=C1CCC2C3(C)COC(c4ccccc4)OC3CCC2(C)C1CC(Sc1ccccc1)C1=CCOC1=O (stereo not drawn)
inactive: [3] 12.9% | [4] 58.5% | [5] 50.4% | [6] 120% | [7] 58% | [8] 44% | [9] 94.1% | [11] 33.1% | [13] 45.8% | [14] 14.8% | [15] 17% | [17] 36.8% | [18] 47.5% | [19] 27.3%
active: [1] 8.04% | [2] 3.18% | [10] -22.7% | [12] -19% | [16] 4.36%

COc1ccc2[nH]c(O)c(N=NC(=O)COc3ccc(NC(=O)Nc4ccccc4)cc3)c2c1
active: [3] 9.54% | [12] -36.4% | [18] -46.2%
inactive: [1] 52.8% | [2] 80% | [4] 72.3% | [5] 19.7% | [6] 42.3% | [7] 60.7% | [8] 65.5% | [9] 14% | [10] 110% | [11] 27.1% | [13] 56.9% | [14] 38.4% | [15] 23.7% | [16] 29.3% | [17] 34.9% | [19] 13%

NS(=O)(=O)c1ccc(N=Nc2c(O)n(CC(=O)Nc3ccccc3Cl)c3ccccc23)cc1
active: [3] 1.19% | [12] -4.12% | [15] 6% | [16] 8.6%
inactive: [1] 26.9% | [2] 29% | [4] 56.3% | [5] 53% | [6] 36.7% | [7] 18% | [8] 21.3% | [9] 50.5% | [10] 30.4% | [11] 19.7% | [13] 34.5% | [14] 24.5% | [17] 28.3% | [18] 17.1% | [19] 26.3%

COc1ccc2[nH]cc(-c3nnc(N)nc3-c3cn(C)c4ncc(Br)cc34)c2c1
inactive: [1] 49.6% | [2] 74.5% | [3] 75.8% | [4] 84.8% | [5] 69.1% | [6] 95.2% | [7] 58.4% | [8] 65.7% | [9] 55.7% | [10] 83.5% | [11] 62.5% | [12] 64.1% | [13] 81.9% | [14] 87.9% | [15] 68.7% | [16] 79.6% | [17] 80.2% | [18] 75.5% | [19] 42.9%
